Out of some 5,500 compounds screened, about 2,000 (36%) were called active. About 18% were inconclusive and are not listed. No stated cut-off is given here; in the data, active means normalized growth mostly below about 0.91 (no sharp cut-off); inconclusive means no clear call, values can overlap the other calls; inactive means mostly above about 0.92. This is one part of the list.
Experiment: chemical genetic growth profiling, strain panel (AID 1159580);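 further: tested at 20 µM; growth read once vehicle control cultures reached saturation at 30 °C; 1 = growth at the plate median or of vehicle wells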
Settings: S. cerevisiae deletion strains, growth OD
[1] = locus YAL021C, strain ccr4, stronger effect = lower value
[2] = locus YAL026C, strain drs2, stronger effect = lower value
[3] = locus YAL030W, strain snc1, stronger effect = lower value
[4] = locus YBL061C, strain skt5, stronger effect = lower value
[5] = locus YBR009C, strain hhf1, stronger effect = lower value
[6] = locus YBR023C, strain chs3, stronger effect = lower value
[7] = locus YBR171W, strain sec66, stronger effect = lower value
[8] = locus YBR231C, strain swc5, stronger effect = lower value
[9] = locus YBR279W, strain paf1, stronger effect = lower value
[10] = locus YCL011C, strain gbp2, stronger effect = lower value
[11] = locus YCL016C, strain dcc1, stronger effect = lower value
[12] = locus YCL061C, strain MRC1, stronger effect = lower value
[13] = locus YCL069W, strain vba3, stronger effect = lower value
[14] = locus YCR088W, strain abp1, stronger effect = lower value
[15] = locus YDL005C, strain med2, stronger effect = lower value
[16] = locus YDL040C, strain nat1, stronger effect = lower value
[17] = locus YDR001C, strain nth1, stronger effect = lower value
[18] = locus YDR069C, strain doa4, stronger effect = lower value
[19] = locus YDR137W, strain rgp1, stronger effect = lower value
[20] = locus YDR159W, strain sac3, stronger effect = lower value
[21] = locus YDR297W, strain sur2, stronger effect = lower value
[22] = locus YDR334W, strain swr1, stronger effect = lower value
[23] = locus YDR335W, strain msn5, stronger effect = lower value
[24] = locus YDR392W, strain spt3, stronger effect = lower value
[25] = locus YEL003W, strain gim4, stronger effect = lower value
[26] = locus YEL037C, strain rad23, stronger effect = lower value
[27] = locus YEL061C, strain CIN8 (second series), stronger effect = lower value
[28] = locus YER015W, strain faa2, stronger effect = lower value
[29] = locus YER016W, strain bim1, stronger effect = lower value
[30] = locus YER111C, strain swi4, stronger effect = lower value
[31] = locus YER155C, strain BEM2 (second series), stronger effect = lower value
[32] = locus YFR010W, strain ubp6, stronger effect = lower value
[33] = locus YGL167C, strain pmr1, stronger effect = lower value
[34] = locus YGL173C, strain kem1, stronger effect = lower value
[35] = locus YGL227W, strain vid30, stronger effect = lower value
[36] = locus YGL240W, strain doc1, stronger effect = lower value
[37] = locus YGL253W, strain hxk2, stronger effect = lower value
[38] = locus YHR013C, strain ard1, stronger effect = lower value
[39] = locus YHR027C, strain rpn1, stronger effect = lower value
[40] = locus YHR030C, strain SLT2, stronger effect = lower value
[41] = locus YHR079C, strain IRE1, stronger effect = lower value
[42] = locus YHR142W, strain chs7, stronger effect = lower value
[43] = locus YJL092W, strain hpr5, stronger effect = lower value
[44] = locus YJL095W, strain BCK1 (second series), stronger effect = lower value
[45] = locus YJL095W, strain BCK1, stronger effect = lower value
[46] = locus YJL115W, strain asf1, stronger effect = lower value
[47] = locus YJL129C, strain trk1, stronger effect = lower value
[48] = locus YJL154C, strain vps35, stronger effect = lower value
[49] = locus YJL164C, strain tpk1, stronger effect = lower value
[50] = locus YJL166W, strain qcr8, stronger effect = lower value
[51] = locus YJR066W, strain TOR1, stronger effect = lower value
[52] = locus YKL160W, strain elf1, stronger effect = lower value
[53] = locus YKR026C, strain gcn3, stronger effect = lower value
[54] = locus YKR091W, strain srl3, stronger effect = lower value
[55] = locus YLL001W, strain dnm1, stronger effect = lower value
[56] = locus YLL026W, stronger effect = lower value
[57] = locus YLL041C, strain sdh2, stronger effect = lower value
[58] = locus YLR027C, strain aat2, stronger effect = lower value
[59] = locus YLR113W, strain HOG1, stronger effect = lower value
[60] = locus YLR221C, strain rsa3, stronger effect = lower value
[61] = locus YLR258W, strain gsy2, stronger effect = lower value
[62] = locus YLR262C, strain YPT6 (second series), stronger effect = lower value
[63] = locus YLR320W, strain mms22, stronger effect = lower value
[64] = locus YLR342W, strain FKS1, stronger effect = lower value
[65] = locus YLR357W, strain rsc2, stronger effect = lower value
[66] = locus YLR370C, strain arc18, stronger effect = lower value
[67] = locus YLR384C, strain iki3, stronger effect = lower value
[68] = locus YML120C, strain ndi1, stronger effect = lower value
[69] = locus YMR058W, strain fet3, stronger effect = lower value
[70] = locus YMR125W, strain sto1, stronger effect = lower value
[71] = locus YMR129W, stronger effect = lower value
[72] = locus YMR205C, strain PFK2, stronger effect = lower value
[73] = locus YMR231W, strain pep5, stronger effect = lower value
[74] = locus YNL071W, strain lat1, stronger effect = lower value
[75] = locus YNL183C, strain NPR1, stronger effect = lower value
[76] = locus YNL209W, strain ssb2, stronger effect = lower value
[77] = locus YNL248C, strain rpa49, stronger effect = lower value
[78] = locus YNL322C, strain KRE1 (second series), stronger effect = lower value
[79] = locus YNR049C, strain mso1, stronger effect = lower value
[80] = locus YOR001W, strain rrp6, stronger effect = lower value
[81] = locus YOR070C, strain gyp1, stronger effect = lower value
[82] = locus YOR080W, strain dia2, stronger effect = lower value
[83] = locus YOR083W, strain WHI5, stronger effect = lower value
[84] = locus YOR106W, strain vam3, stronger effect = lower value
[85] = locus YOR231W, strain MKK1, stronger effect = lower value
[86] = locus YOR265W, strain rbl2, stronger effect = lower value
[87] = locus YOR270C, strain vph1, stronger effect = lower value
[88] = locus YOR290C, strain snf2, stronger effect = lower value
[89] = locus YPL051W, strain arl3, stronger effect = lower value
[90] = locus YPL078C, strain atp4, stronger effect = lower value
[91] = locus YPL106C, strain sse1, stronger effect = lower value
[92] = locus YPL240C, strain hsp82, stronger effect = lower value
[93] = locus YPL256C, strain CLN2, stronger effect = lower value
[94] = locus YAL040C, strain CLN3, stronger effect = lower value
[95] = locus YCL061C, strain MRC1 (second series), stronger effect = lower value
[96] = locus YDR150W, strain NUM1, stronger effect = lower value
[97] = locus YDR363W, strain ESC2, stronger effect = lower value
[98] = locus YER002W, strain NOP16, stronger effect = lower value
[99] = locus YJR075W, strain HOC1, stronger effect = lower value
[100] = locus YNL175C, strain NOP13, stronger effect = lower value
[101] = locus YNL197C, strain WHI3, stronger effect = lower value
[102] = locus YNL224C, strain SQS1, stronger effect = lower value
[103] = locus YOR083W, strain WHI5 (second series), stronger effect = lower value
[104] = locus YPL055C, strain LGE1, stronger effect = lower value

Measured: normalized growth

O=C(CCCN1CCN(c2ccccn2)CC1)c1ccc(F)cc1
active: [1] 0.848 | [2] 0.0899 | [8] 0.855 | [9] 0.93 | [18] 0.858 | locus YDR195W, strain ref2 1.23 [resistant] | [24] 0.606 | [31] 0.436 | [32] 0.868 | [38] 0.746 | [42] 0.87 | [47] 0.811 | [52] 0.9 | [62] 0.821 | [63] 0.57 | [74] 0.781 | [77] 0.876 | [80] 0.789 | [81] 0.392 | [87] 0.541 | [89] 0.905
inactive: [3] 0.989 | [4] 0.968 | [5] 0.964 | [6] 0.969 | [7] 0.954 | [10] 0.971 | [11] 0.95 | [12] 0.993 | [13] 0.977 | [14] 0.992 | [15] 0.984 | [16] 0.984 | [17] 0.983 | [19] 1 | [20] 0.996 | [21] 0.972 | [22] 0.968 | [23] 0.948 | [25] 0.933 | [26] 0.971 | [27] 0.976 | [28] 0.977 | [29] 0.981 | [30] 0.947 | [33] 0.94 | [34] 0.927 | [35] 0.999 | [36] 0.966 | [37] 0.946 | [39] 0.974 | [40] 1.04 | [41] 1.04 | [43] 0.984 | [44] 0.968 | [45] 0.982 | [46] 0.973 | [48] 0.993 | [49] 0.932 | [50] 0.949 | locus YJL187C, strain SWE1, stronger effect = lower value 0.967 | [51] 0.972 | [53] 0.988 | [54] 0.99 | [55] 0.975 | [56] 0.987 | [57] 0.984 | [58] 0.975 | [59] 1.01 | [60] 0.976 | [61] 0.987 | [64] 0.981 | [65] 1.12 | [66] 0.95 | [67] 0.943 | [68] 0.961 | [69] 0.943 | [70] 0.981 | [71] 0.986 | [72] 0.894 | [73] 0.973 | [75] 0.977 | [76] 0.962 | [78] 1.02 | [79] 0.986 | [82] 0.998 | [83] 0.948 | [84] 0.905 | [85] 1.04 | [86] 0.969 | [88] 0.894 | [90] 0.915 | [91] 1.1 | [92] 0.985 | [93] 1.1

NC(=O)C1(N2CCCCC2)CCN(CCCC(=O)c2ccc(F)cc2)CC1
inactive: [40] 1.04 | [41] 1.02 | [45] 0.99 | [51] 0.968 | [59] 0.981 | [75] 0.959 | [85] 1.01 | [93] 0.988

O=C(CCCN1CCC(O)(c2ccc(Br)cc2)CC1)c1ccc(F)cc1
inactive: [40] 0.959 | [41] 0.976 | [45] 0.962 | [51] 0.937 | [59] 1.02 | [75] 0.902 | [85] 0.981 | [93] 1.02

OC1(c2ccc(Cl)c(C(F)(F)F)c2)CCN(CCCC(c2ccc(F)cc2)c2ccc(F)cc2)CC1
active: [1] 0.0667 | [2] 0.0627 | [3] 0.0597 | [4] 0.0677 | [5] 0.0608 | [6] 0.0682 | [7] 0.0917 | [8] 0.0658 | [9] 0.218 | [10] 0.0588 | [11] 0.0739 | [12] 0.394 | [13] 0.101 | [14] 0.0838 | [15] 0.0778 | [16] 0.109 | [17] 0.0892 | [18] 0.0704 | [19] 0.111 | [20] 0.0866 | locus YDR195W, strain ref2 0.0989 | [21] 0.0586 | [22] 0.0861 | [23] 0.0657 | [24] 0.0888 | [25] 0.0558 | [26] 0.0879 | [27] 0.0952 | [28] 0.0667 | [29] 0.0765 | [30] 0.14 | [31] 0.468 | [32] 0.0981 | [33] 0.0793 | [34] 0.0739 | [35] 0.188 | [36] 0.317 | [37] 0.0755 | [38] 0.148 | [39] 0.067 | [42] 0.0949 | [43] 0.105 | [44] 0.0578 | [46] 0.485 | [47] 0.0811 | [48] 0.0686 | [49] 0.0638 | [50] 0.0607 | [52] 0.348 | [53] 0.132 | [54] 0.0942 | [55] 0.0836 | [56] 0.0586 | [57] 0.0615 | [58] 0.0571 | [60] 0.061 | [61] 0.0676 | [62] 0.0931 | [63] 0.141 | [64] 0.0657 | [65] 0.321 | [66] 0.0708 | [67] 0.127 | [68] 0.057 | [69] 0.0807 | [70] 0.164 | [71] 0.0603 | [72] 0.0884 | [73] 0.0664 | [74] 0.0627 | [76] 0.0684 | [77] 0.196 | [78] 0.479 | [79] 0.12 | [80] 0.0677 | [81] 0.0739 | [82] 0.196 | [83] 0.0883 | [84] 0.0691 | [86] 0.0702 | [87] 0.127 | [88] 0.104 | [89] 0.0821 | [90] 0.216 | [91] 0.0967 | [92] 0.0596
inactive: [40] 0.952 | [41] 0.965 | [45] 0.972 | [51] 0.931 | [59] 0.946 | [75] 0.935 | [85] 0.981 | [93] 0.936

CCNC(=O)N1CCN(CCCC(c2ccc(F)cc2)c2ccc(F)cc2)CC1
inactive: [94] 0.994 | [95] 0.99 | [96] 0.982 | [97] 1.04 | [98] 1 | [99] 0.988 | locus YMR263W, strain SAP30, stronger effect = lower value 0.988 | [100] 1.03 | [101] 1.02 | [102] 1.04 | locus YNL322C, strain KRE1, stronger effect = lower value 0.974 | [103] 1 | [104] 0.916

COc1ccccc1N1CCN(CCN(C(=O)c2ccc(F)cc2)c2ccccn2)CC1
inactive: locus YAL013W, strain DEP1, stronger effect = lower value 0.995 | [94] 1.01 | [95] 1 | [96] 0.999 | [97] 1.02 | [98] 1.01 | locus YGR078C, strain PAC10, stronger effect = lower value 1.01 | [99] 1.01 | locus YMR307W, strain GAS1, stronger effect = lower value 0.993 | locus YNL128W, strain TEP1, stronger effect = lower value 1 | locus YNL153C, strain GIM3, stronger effect = lower value 1.01 | [100] 1.01 | [101] 0.998 | [102] 1 | [103] 1.01 | [104] 1.01 | locus YPL241C, strain CIN2, stronger effect = lower value 1
